Compounds with a hit are over-represented: about 1.7% of the library has one in this group of screens.
PTHR1 agonist – qHTS for PTHR1 Agonists: Primary Screen | Parathyroid hormone/parathyroid hormone-related peptide receptor (Homo sapiens), Q03431 | HEK293 GP2 PTHR1 cells, GloSensor cAMP luminescence, 1 h | AID 743266, 2014 | 410,000 compounds, 0.075% hits | Potency, µM (top dose mostly 115 µM), most hits filed as activators; further: nearly all actives have a fitted effect of over 55% in size
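HEK-293-derived GP2 cells expressing PTHR1 and a GloSensor cAMP reporter, 3,000/well, plated overnight, given luciferin plus IBMX (each 0.5 mM as added) for 1 h at 37 °C, then compound for 1 h at 37 °C. Luminescence was read after 15 min at room temperature.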
GLP1R ag – qHTS of GLP-1 Receptor Agonists; Glucagon-like peptide 1 receptor (Homo sapiens), P43220; 380,000 compounds, 0.007% hits; HEK293 GLP-1R CRE-luciferase, luminescence, 4-6 h; cells express a hypersensitive GLP-1R form; Potency, µM (highest dose often 45.6 µM), actives largely listed as activators
Target sequence (P43220 whole entry, looked up): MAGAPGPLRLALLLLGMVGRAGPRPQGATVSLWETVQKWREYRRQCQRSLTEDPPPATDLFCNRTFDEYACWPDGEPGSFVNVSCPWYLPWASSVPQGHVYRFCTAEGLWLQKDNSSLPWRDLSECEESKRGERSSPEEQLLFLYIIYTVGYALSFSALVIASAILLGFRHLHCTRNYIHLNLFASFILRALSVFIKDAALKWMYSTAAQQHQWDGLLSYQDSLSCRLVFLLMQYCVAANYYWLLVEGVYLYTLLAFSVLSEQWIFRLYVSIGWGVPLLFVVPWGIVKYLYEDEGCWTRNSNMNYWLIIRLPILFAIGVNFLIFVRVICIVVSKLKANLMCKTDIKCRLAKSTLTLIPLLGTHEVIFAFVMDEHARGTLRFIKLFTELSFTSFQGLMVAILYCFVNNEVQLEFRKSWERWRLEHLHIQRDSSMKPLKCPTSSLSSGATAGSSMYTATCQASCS
GLP1R cytotox – qHTS of GLP-1 Receptor Inverse Agonists: Cytotox Screen. Potency, µM (top dose mostly 38.3 µM), hits mostly inhibitors. AID 624418, 2012. 410,000 compounds, 0.13% hits. HEK293 cAMP-luciferase reporter cells, luminescence, 24 h;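 further: loss of luciferase light is scored as toxicity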
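1536-well qHTS counterscreen of the MLSMR; 200 cells/uL, 12 h pre-incubation, 23 nL cpd, 24 h at 37 deg C 5% CO2, luciferase detection reagent, 12 min RT, luminescence. Inhibition = undesired.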
GLP1R inv ag – qHTS of GLP-1 Receptor Inverse Agonists (Inhibition Mode); Glucagon-like peptide 1 receptor (Homo sapiens), P43220; HEK293 GLP-1R CRE-luciferase, luminescence, 24 h; GLP-1R form is constitutively active; Potency, µM (top dose mostly 38.3 µM), most hits filed as inhibitors; 410,000 compounds, 1.6% hits; AID 624417, 2012; further: nearly all actives have a fitted effect of over 55% in size
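Constitutively active GLP-1R drives a cAMP-responsive luciferase in stably transfected HEK293 cells; test compounds are added after overnight (12 h) attachment and left 24 hr, and signal loss in luminescence marks inhibition.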
A number is an active result; . = inactive; ? = inconclusive; / = no result shown; [ ] = dose if it differs, or a comment. The call rests on the fitted dose curve; in most records, active means well fitted curve in the direction sought with a large enough effect; inconclusive means small, poorly fitted or top-dose-only effect, or another doubt; inactive means no such curve, though single readings can be large; an effect the other way counts as inactive or inconclusive.

SMILES | PTHR1 agonist | GLP1R ag | GLP1R cytotox | GLP1R inv ag
COc1ccccc1NC(=O)c1c(-c2ccc(C)cc2)nnc2ccccc12 | . | / | . | .
CCOC(=O)C1(Cc2cccc(OC)c2)CCN(Cc2cccc(OC)c2OC)CC1 | . | . | . | ?
COc1ccc(Cl)cc1NC(=O)c1nc(S(C)(=O)=O)ncc1N(Cc1ccc(C)cc1)Cc1ccco1 | . | / | . | .
O=C(CSc1nnc(Cn2nnc3ccccc32)o1)N(Cc1ccc(F)cc1)c1ccccc1 | . | . | . | 11.2µM
CCOc1cccc(/C=N/NC(=S)Nc2cc(S(=O)(=O)N3CCOCC3)ccc2N2CCOCC2)c1O | . | . | . | 5µM
O=C(Nc1c(-c2ccccc2)nc2ccccn12)c1cccc(F)c1 | . | . | . | 10µM
O=C(O)c1ccc(NCc2cccnc2)c([N+](=O)[O-])c1 | ? | . | . | .
CCc1cccc(C)c1NC(=O)CSc1nc2ccccc2nc1Cc1ccccc1 | . | / | . | .
CC1CCCC(C)N1CCCNC(=O)c1cc2c(s1)-c1ccccc1OC2 (stereo not given) | . | . | . | 2µM
CCCS(=O)(=O)N1CC(=O)N(c2ccccc2F)C(C)(C(=O)NC2CCCCCC2)C1 (stereo not given) | . | / | . | .
CCc1ccc(CNC(=O)c2sc3ncccc3c2-n2c(C)ccc2C)cc1 | . | / | . | ?
Cc1ccc(S(=O)(=O)N(CCC(=O)NCc2ccccc2F)c2ccccc2)cc1 | . | . | . | ?
CCCCn1cnc2cc(NCc3ccccc3Cl)ccc21 | . | . | . | .
O=C(OCC(=O)N(Cc1ccccc1)Cc1ccccc1)c1ccccc1O | . | . | . | ?
O=C(Nc1nccs1)C12CC3CC(C1)CC(C(=O)Nc1nccs1)(C3)C2 | . | . | . | 4.5µM
Cc1ccc(NC(=O)Cc2ccc(-n3c(C)nc4cccnc43)cc2)c(Cl)c1 | . | / | . | .
C/C(=N\NC(=S)NCc1ccccc1)c1ccc2ccccc2c1 | . | . | 2.8µM | ?
COc1ccc(CNc2oc(COc3ccccc3)nc2C#N)cc1 | . | . | . | 10µM
CCOC(=O)C1(CCOC)CCN(Cc2cccc(OCc3ccccc3)c2)CC1 | . | . | . | ?
Clc1ccc(/C=N\Nc2ccccc2)cc1 | . | . | . | 3.98µM
COc1ccc(NC(=O)CC2C(=O)N(c3ccccc3)C(=O)N2C2CCCCC2)cc1 (stereo not given) | . | . | . | .
Cc1oc2ncn(C)c(=O)c2c1C(=O)N1CCN(c2ccccc2F)CC1 | . | . | . | .
O=C(CCCOc1ccccc1)N1CCN(c2ccccn2)CC1 | . | . | . | 10µM
CCC(=O)OC1CCC2C3CCc4cc(O)ccc4C3CCC12C (stereo not given) | / | . | / | /
Cc1c(C(=O)N2CCC(Cc3ccccc3)CC2)cccc1[N+](=O)[O-] | . | . | .[7.66 µM] | .[7.66 µM]
SMILES | PTHR1 agonist | GLP1R ag | GLP1R cytotox | GLP1R inv ag
CCNC(=O)C1CCN(Cc2cc3ccccc3n2Cc2ccc(C)cc2)CC1 | . | / | . | .
Cc1ccc(S(=O)(=O)N2CCCCC2)cc1NC(=O)CCCOc1ccccc1 | . | . | . | 5.6µM
COCCNC(=O)C1CCN(Cc2cc3ccccc3n2Cc2ccc(C)cc2)CC1 | . | / | . | 10µM
COc1ccc(N(C)C(=O)c2ccc3nc(-c4ccccc4)c(-c4ccccc4)nc3c2)cc1 | . | . | . | 6.31µM
N=c1c2c(n(Cc3ccc(Cl)cc3)c3c1CCC3)CCC2 | . | . | . | .
Cc1ccc(OCC(=O)Nc2ccc(S(=O)(=O)N(C)C3CCN(C)CC3)cc2)c(C)c1 | . | . | . | 2.24µM
CC(C)c1ccc(CN2CCN(C(=O)CCl)CC2)cc1 | . | . | ? | 5.62µM
O=[N+]([O-])c1cc(-c2csc(NCCc3nc4cc(Cl)c(Cl)cc4n3CCCO)n2)ccc1Cl | . | . | ? | 14µM
COc1ccc(CCC(=O)NCCOc2ccc(C)cc2)cc1 | . | . | . | 1.8µM
CC1(C(=O)N(Cc2ccccc2)Cc2ccccc2)CC1(Br)Br (stereo not given) | . | . | . | 3.98µM
Cc1cc(C)cc(-n2ncc3c2CCCC3NC(=O)c2ccccc2N2CCOCC2)c1 (stereo not given) | . | . | . | ?
Cc1ccc(S(=O)(=O)c2c(Nc3cc(F)ccc3F)sc(C(=O)c3ccc(F)cc3)c2N)cc1 | . | . | . | .
Cc1cc(S(=O)(=O)N2CCN(c3ccc(F)cc3)CC2)c(C)s1 | . | . | . | 10µM
CN(C)c1ccc(CN(Cc2ccco2)C(=O)c2ccco2)cc1 | . | . | . | 11.2µM
N#Cc1ccccc1CN1C(=O)c2ccccc2Sc2ccc(C(=O)OCc3ccco3)cc21 | . | . | . | ?
CCCn1c(=O)sc2cc(NC(=O)c3ccc(OC)c(Br)c3)ccc21 | . | . | . | 10µM
CCOc1ccc(C2c3[nH]c4ccccc4c3CCN2C(=O)Cc2cccc(OCC)c2OCC)cc1 (stereo not given) | . | / | . | 6.3µM
O=C1NN(c2ccccc2)C(=O)C1=Cc1ccccc1 | . | . | ? | 4µM
CCN(c1ccccc1)c1ncnc2c1cnn2-c1ccc(OC)cc1 | . | / | . | ?
COc1ccc(C(=O)NCC(c2ccco2)N2CCc3ccccc3C2)c(OC)c1 (stereo not given) | . | . | . | ?
CC(C)(c1ccccc1)c1ccc(OCC2CO2)cc1 (stereo not given) | . | . | . | .
Cc1cc2cc(CNC(=S)Nc3ccc(OC(F)(F)F)cc3)ccc2[nH]1 | . | . | ? | 11.2µM
O=C(c1cccc(Cl)c1)N(Cc1ccco1)Cc1ccccc1Cl | . | / | . | 10µM
COc1ccc(-n2cc(CNCCc3nc(C)cc(C)n3)c(-c3ccccc3Cl)n2)cc1 | . | . | ? | 10µM
CCN(CC)CCCNC(=O)c1oc2ccc(S(=O)(=O)N3CC(C)CC(C)C3)cc2c1C (stereo not given) | . | . | ? | 1.41µM
CC(=O)NCCC(=O)N1CCc2c([nH]c3ccccc23)C1c1cccc(C)c1 (stereo not given) | . | . | . | ?
O=C(CSc1cn(CC(=O)N2CCCCCC2)c2ccccc12)Nc1ccccc1F | . | / | . | ?
C[C@H]1NCc2cc(-c3ccc4c(=O)c(C(=O)O)cn(C5CC5)c4c3OC(F)F)ccc21 | / | . | / | /
